Experimental data from article PMC4336329 (PLoS ONE, 2015).
In all, about 310,000 compounds went through this assay and about 14,000 (4.5%) showed an effect of 50% or more. The effect is printed as a negative number. This is one part of a sample in which strong results are shown more often than they occur.

target: human ether-à-go-go-related gene (hERG) potassium channel (human, UniProt Q12809); test: primary screen, population patch clamp on CHO cells stably expressing hERG; higher = less effect of the substance
Sequence (Q12809 whole entry, looked up): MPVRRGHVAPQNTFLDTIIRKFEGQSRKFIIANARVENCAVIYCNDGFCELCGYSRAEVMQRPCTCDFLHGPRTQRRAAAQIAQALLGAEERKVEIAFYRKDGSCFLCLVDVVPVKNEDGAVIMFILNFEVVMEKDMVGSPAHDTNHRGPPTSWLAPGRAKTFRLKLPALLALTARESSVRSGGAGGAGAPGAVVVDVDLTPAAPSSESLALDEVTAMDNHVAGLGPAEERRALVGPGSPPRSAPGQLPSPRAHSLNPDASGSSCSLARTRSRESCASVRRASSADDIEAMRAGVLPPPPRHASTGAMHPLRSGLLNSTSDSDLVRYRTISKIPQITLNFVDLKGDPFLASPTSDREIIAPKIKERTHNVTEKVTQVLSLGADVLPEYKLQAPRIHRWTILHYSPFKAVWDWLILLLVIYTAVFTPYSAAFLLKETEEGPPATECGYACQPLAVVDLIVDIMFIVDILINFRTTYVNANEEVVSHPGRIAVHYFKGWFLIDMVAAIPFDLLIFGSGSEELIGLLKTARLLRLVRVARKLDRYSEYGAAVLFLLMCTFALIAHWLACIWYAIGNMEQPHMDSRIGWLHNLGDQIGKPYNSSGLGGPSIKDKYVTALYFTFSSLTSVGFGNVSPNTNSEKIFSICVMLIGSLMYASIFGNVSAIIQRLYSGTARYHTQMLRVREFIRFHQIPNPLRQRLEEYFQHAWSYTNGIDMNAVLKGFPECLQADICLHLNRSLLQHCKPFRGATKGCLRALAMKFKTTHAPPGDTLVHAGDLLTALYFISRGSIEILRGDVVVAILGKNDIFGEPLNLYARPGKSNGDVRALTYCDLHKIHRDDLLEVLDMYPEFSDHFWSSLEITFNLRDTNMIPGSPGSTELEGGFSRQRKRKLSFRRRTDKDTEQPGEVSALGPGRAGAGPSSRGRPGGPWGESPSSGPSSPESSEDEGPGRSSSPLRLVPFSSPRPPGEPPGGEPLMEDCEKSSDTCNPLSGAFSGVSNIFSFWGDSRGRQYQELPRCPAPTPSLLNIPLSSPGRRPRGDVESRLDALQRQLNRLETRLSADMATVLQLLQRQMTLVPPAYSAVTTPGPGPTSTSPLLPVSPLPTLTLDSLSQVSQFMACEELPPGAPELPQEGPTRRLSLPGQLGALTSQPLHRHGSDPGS
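Note: peak tail current of the secondary pulse compared with the same well before compound.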

| Structure (SMILES) | hERG current change (%, negative = inhibition) at 10uM [%] |
| --- | --- |
| COc1cc(CNCCN2CCOCC2)ccc1OCc1ccc(Cl)cc1Cl.Cl | -69.7 |
| Cc1ccc(S(=O)(=O)N/N=C/c2ccccc2O)cc1 | 12.9 |
| O=C(CN1c2cccc3cccc(c23)S1(=O)=O)Nc1ccccc1 | 24.3 |
| CSc1ccccc1C(=O)NCC1CCCO1 (stereo not drawn) | -11.8 |
| CCN1CCCC1CNC(=O)CN(C)S(=O)(=O)c1ccc(Cl)cc1 (stereo not drawn) | -21.6 |
| COc1ccc(CN2CCN(C(=O)c3cccc4ccccc34)CC2)c(OC)c1OC.O=C(O)C(=O)O | 11.9 |
| Cc1ccc(C)c(S(=O)(=O)Nc2cc(SCC(=O)O)c(O)c3ccccc23)c1 | 5.34 |
| O=C(c1ccc([N+](=O)[O-])s1)N1CCN(c2ccc(C(F)(F)F)cn2)CC1 | -67.5 |
| Cc1ccccc1-c1noc(CNC(=O)COc2ccccc2)n1 | -10.4 |
| CO/N=C/c1cccn1-c1nccc(N(C)C)c1C#N | -2.01 |
| O=C(C1=C[C@H](C2CC2)C[C@H](OCCCCO)O1)N1CCOCC1 | 21.2 |
| COc1ccc([C@@H]2Sc3cc(OC)ccc3N(CCN(C(C)C)C(C)C)C(=O)[C@H]2OC(C)=O)cc1.Cl | -75 |
| O=C1CC(Cc2ccc(Cl)cc2)C(=O)N1c1ccccn1 (stereo not drawn) | 1.83 |
| CCCC(c1nnnn1CC1CCCO1)N1CCN(c2ccccc2)CC1.Cl (stereo not drawn) | -4.74 |
| CCN1CCN(c2ccc(S(=O)(=O)N3CCOCC3)cc2NC(=O)/C=C/c2ccc(C)cc2)CC1 | -46 |
| CCOC(=O)Nc1cccc(NC(=O)c2ccccc2F)c1 | 7.84 |
| CCOC(=O)CCNC(=O)N1CCCC(N(C)CCc2ccc(OC)c(OC)c2)C1 (stereo not drawn) | -6.37 |
| Cc1nc2scc(C)n2c(=O)c1S(=O)(=O)Nc1ccc(F)cc1 | -22.8 |
| Cc1ccc(-n2ncc3c2CC(C)(C)CC3NC(=O)c2ccc[n+]([O-])c2)cc1 (stereo not drawn) | -1.89 |
| COc1cccc(NC(=O)CN(C)C(=O)c2oc3c(ccc4ccccc43)c2C)c1 | -0.74 |
| CCOC(=O)C(CCSC)NC(=O)CN.Cl (stereo not drawn) | -6.89 |
| CCOC(=O)CSc1nc2c(c(=O)[nH]c(=O)n2C)n1CCc1ccccc1 | -1.16 |
| COc1ccc(-c2[nH]c(-c3ccc4c(c3)OCO4)nc2-c2ccccc2)cc1 | 1.88 |
| O=C(/C=C/c1cccc(F)c1)N1CCc2ccccc21 | 4.51 |
